Legend:
Experiment in all cases: log2 ratio of Biotin-Ahx-Ub-VS probe labelling (fragment/DMSO); higher = less target engagement (more negative = stronger competition), active = hit call of the paper (q ≤ 0.05, log2 ratio ≤ -1)
Details in all cases: compound concentration: 200 uM; treatment time: 3 h
[1] = target: T1, USP19 (UniProt O94966)
T1 sequence (whole entry): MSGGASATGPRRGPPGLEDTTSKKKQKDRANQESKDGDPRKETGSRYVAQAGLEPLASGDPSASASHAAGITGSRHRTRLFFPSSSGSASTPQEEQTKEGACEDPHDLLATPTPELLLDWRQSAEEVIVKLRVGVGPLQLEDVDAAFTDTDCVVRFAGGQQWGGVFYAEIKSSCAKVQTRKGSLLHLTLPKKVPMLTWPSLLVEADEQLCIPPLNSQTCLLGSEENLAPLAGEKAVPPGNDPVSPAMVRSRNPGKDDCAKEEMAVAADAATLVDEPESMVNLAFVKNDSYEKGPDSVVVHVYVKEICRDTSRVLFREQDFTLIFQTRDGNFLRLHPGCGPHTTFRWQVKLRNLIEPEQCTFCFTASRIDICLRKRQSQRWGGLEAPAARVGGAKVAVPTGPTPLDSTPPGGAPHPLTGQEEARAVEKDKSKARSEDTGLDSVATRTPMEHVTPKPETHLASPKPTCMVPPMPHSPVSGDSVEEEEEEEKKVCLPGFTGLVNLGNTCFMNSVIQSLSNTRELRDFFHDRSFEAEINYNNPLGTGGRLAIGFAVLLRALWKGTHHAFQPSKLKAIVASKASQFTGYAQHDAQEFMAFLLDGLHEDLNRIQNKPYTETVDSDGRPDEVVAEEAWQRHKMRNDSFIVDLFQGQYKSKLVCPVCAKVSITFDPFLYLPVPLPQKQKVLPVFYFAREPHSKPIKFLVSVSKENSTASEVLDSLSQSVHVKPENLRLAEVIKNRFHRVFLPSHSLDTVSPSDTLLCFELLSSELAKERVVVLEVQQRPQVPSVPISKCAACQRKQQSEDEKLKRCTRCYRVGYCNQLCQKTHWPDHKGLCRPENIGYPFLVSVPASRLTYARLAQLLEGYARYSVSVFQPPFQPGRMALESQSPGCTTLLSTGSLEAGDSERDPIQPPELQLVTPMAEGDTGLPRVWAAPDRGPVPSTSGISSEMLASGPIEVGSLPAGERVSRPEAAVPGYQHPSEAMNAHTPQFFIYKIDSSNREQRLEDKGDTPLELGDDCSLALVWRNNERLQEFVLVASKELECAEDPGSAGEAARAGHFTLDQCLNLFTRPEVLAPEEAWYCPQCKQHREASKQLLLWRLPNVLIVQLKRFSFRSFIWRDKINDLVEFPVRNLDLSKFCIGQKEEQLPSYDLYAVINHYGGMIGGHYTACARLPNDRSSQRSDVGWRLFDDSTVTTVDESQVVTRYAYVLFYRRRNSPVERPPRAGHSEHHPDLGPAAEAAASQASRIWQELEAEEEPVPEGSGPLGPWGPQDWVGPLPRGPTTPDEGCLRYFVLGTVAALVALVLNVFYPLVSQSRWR
In short: (§1)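 HEK293T lysate (495 µg per sample, in Tris/CHAPS/IGEPAL buffer with protease inhibitors) was exposed in triplicate for 3 h to fragment at 200 µM or to vehicle, then to Biotin-Ahx-Ub-VS at 0.5 µM final for 1 h. Labelled DUBs were enriched on NeutrAvidin, digested with LysC and trypsin, and analysed by diaPASEF LC-MS/MS. Spectronaut label-free quantities were normalised to the global median, and values are average log2 ratios of fragment over vehicle from an unpaired t-test. Only proteins with ≥2 unique peptides were used.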

[2] = target: T2, USP22 (UniProt Q9UPT9)
T2 sequence (whole entry): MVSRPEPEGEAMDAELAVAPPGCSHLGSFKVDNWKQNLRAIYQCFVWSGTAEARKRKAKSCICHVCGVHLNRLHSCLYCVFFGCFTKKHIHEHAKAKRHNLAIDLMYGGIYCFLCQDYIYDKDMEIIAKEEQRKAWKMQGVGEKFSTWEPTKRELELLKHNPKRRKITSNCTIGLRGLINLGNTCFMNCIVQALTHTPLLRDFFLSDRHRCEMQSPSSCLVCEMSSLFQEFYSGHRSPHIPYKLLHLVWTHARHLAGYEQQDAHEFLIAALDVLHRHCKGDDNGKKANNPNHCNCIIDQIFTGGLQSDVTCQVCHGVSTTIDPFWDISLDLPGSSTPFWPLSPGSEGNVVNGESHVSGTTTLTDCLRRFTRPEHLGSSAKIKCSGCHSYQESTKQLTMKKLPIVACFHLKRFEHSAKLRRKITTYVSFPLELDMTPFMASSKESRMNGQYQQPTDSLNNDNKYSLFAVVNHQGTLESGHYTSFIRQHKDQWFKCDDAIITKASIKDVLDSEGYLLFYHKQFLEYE
In short: as §1

[3] = target: USP24 (UniProt Q9UPU5)
In short: as §1

[4] = target: T3, USP25 (UniProt Q9UHP3)
T3 sequence (whole entry): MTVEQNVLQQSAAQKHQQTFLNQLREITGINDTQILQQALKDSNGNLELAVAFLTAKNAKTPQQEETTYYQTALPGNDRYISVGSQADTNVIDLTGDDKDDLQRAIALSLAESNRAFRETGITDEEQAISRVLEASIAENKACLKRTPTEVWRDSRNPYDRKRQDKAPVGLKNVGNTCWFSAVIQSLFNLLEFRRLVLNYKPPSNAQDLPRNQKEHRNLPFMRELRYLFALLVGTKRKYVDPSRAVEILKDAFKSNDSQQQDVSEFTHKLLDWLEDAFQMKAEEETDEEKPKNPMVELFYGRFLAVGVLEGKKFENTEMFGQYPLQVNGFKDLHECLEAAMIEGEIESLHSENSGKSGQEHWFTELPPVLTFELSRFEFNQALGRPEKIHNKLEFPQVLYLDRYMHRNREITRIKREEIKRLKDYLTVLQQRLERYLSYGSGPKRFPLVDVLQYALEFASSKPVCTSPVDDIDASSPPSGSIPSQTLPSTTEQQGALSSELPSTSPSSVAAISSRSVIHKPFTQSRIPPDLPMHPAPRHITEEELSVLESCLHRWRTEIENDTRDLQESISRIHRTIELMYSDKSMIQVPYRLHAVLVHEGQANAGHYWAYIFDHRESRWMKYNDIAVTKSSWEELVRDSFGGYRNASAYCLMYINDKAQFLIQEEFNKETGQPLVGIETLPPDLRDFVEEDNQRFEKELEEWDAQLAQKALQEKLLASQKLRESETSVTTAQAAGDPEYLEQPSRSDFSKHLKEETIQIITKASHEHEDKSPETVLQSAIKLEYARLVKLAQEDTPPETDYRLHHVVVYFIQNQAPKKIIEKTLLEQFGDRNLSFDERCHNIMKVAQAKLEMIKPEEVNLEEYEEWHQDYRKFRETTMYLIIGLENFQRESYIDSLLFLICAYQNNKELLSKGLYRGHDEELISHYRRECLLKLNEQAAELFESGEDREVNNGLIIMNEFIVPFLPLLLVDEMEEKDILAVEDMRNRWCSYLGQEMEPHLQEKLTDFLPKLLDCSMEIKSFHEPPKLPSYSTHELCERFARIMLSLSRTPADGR
In short: as §1

[5] = target: T4, USP28 (UniProt Q96RU2)
T4 sequence (whole entry): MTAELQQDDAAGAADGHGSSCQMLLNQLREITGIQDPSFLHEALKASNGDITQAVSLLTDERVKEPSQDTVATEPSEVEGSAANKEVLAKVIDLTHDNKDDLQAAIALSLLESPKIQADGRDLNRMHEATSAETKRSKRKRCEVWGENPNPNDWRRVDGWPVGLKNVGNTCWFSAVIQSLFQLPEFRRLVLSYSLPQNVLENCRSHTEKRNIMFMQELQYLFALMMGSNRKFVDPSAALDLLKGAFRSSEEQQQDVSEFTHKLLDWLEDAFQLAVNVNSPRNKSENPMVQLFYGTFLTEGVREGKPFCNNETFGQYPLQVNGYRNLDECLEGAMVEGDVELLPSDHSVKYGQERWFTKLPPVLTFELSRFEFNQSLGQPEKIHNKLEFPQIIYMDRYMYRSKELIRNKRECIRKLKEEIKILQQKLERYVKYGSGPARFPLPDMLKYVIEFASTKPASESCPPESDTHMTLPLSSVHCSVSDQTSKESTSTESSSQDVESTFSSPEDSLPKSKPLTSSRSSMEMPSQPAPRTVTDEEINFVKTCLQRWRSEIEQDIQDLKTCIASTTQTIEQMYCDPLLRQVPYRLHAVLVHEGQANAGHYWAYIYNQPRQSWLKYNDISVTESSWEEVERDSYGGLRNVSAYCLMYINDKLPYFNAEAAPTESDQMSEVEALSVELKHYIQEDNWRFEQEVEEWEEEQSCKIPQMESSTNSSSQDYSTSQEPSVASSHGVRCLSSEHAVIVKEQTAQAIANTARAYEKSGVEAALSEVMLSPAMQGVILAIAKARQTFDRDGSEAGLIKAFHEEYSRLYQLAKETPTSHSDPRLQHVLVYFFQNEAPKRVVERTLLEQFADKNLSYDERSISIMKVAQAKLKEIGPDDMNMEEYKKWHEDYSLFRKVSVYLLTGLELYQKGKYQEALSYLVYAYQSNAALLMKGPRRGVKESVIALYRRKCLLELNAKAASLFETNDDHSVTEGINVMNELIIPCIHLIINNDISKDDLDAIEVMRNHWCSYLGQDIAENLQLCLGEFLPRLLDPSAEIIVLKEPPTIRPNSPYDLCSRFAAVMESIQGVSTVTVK
In short: as §1

Measured: log2 ratio of Biotin-Ahx-Ub-VS probe labelling

Chain of USP24 (Q9UPU5 whole entry): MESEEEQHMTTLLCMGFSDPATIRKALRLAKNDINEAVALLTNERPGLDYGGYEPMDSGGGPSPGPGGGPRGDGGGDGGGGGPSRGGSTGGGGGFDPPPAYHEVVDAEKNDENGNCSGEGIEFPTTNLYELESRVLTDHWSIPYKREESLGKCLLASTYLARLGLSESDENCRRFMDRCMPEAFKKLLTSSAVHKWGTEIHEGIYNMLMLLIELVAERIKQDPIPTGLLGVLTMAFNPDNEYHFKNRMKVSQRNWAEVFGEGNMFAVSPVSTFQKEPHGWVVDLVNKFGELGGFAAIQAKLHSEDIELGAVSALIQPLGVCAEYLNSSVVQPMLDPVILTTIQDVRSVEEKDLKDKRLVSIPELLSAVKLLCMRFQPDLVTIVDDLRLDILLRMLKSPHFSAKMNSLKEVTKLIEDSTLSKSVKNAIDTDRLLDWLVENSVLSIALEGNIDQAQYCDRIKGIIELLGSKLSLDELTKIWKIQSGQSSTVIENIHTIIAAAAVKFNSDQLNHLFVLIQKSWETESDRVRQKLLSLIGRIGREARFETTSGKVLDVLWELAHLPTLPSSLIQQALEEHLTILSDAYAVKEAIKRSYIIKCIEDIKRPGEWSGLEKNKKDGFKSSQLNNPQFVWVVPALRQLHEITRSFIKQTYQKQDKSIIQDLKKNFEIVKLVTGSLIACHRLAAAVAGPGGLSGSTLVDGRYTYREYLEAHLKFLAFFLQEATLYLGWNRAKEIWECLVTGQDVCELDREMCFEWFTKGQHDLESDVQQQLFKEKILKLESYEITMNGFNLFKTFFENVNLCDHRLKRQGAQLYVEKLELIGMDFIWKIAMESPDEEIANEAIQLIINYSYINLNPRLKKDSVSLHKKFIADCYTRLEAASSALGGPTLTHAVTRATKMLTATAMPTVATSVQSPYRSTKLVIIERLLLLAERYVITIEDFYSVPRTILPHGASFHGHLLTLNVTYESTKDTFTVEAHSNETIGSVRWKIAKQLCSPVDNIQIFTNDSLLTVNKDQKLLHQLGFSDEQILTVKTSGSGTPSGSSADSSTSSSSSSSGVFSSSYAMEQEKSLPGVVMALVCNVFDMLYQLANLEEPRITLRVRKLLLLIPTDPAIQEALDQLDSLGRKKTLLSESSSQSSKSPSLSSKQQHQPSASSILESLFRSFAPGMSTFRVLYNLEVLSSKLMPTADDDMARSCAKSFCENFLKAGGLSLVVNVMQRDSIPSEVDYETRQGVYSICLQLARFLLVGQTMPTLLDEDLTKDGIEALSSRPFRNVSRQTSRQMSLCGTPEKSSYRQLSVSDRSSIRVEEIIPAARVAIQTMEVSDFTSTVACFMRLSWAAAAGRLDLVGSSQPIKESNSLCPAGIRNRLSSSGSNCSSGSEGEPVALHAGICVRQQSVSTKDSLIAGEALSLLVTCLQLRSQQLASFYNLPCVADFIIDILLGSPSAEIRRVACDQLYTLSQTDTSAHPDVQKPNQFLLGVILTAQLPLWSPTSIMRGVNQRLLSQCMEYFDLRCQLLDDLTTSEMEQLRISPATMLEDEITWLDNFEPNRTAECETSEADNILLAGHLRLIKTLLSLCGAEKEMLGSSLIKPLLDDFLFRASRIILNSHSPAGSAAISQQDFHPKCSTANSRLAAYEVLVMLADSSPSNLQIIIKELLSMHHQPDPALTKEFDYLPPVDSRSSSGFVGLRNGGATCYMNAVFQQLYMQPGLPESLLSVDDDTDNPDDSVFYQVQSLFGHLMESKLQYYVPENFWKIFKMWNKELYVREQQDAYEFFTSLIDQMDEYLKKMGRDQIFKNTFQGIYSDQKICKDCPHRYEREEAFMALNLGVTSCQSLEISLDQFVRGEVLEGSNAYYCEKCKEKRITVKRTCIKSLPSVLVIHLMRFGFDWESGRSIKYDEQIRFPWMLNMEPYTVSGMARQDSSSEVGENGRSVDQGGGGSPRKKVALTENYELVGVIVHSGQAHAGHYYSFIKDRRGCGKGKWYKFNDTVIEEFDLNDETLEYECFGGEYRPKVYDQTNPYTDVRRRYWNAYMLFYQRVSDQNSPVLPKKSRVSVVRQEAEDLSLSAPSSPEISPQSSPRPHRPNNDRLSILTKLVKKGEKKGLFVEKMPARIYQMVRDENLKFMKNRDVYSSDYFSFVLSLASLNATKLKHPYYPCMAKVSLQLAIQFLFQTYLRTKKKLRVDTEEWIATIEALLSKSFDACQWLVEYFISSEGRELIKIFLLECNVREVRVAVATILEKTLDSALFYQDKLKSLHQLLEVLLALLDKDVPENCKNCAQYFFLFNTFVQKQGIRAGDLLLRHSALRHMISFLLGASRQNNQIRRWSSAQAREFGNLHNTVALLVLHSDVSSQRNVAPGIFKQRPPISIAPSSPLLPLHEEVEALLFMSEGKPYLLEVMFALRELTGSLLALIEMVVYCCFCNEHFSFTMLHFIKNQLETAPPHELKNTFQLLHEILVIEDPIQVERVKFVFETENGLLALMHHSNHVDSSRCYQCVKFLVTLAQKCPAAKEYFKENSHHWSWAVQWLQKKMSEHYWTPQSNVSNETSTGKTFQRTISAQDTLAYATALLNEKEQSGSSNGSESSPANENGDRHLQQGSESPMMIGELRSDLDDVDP

O=C(CCl)NCc1noc(C2CC2)n1
inactive: [1] 0.0297 | [2] -0.122 | [3] -0.225 | [4] -0.329 | [5] -0.393
